Data on 33 molecules can be found in PubChem BioAssay (NCI).

About 83,000 compounds went through this panel and 20% of them were active in at least one assay; those are over-represented in the sample as a whole.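 Step 1: grow cells in 96-well plates. Step 2: add test compound at a single concentration. Step 3: incubate 48 h. Step 4: record percent growth.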 A number with no mark means an inactive call. The source made the active and inactive calls. Rule for the calls: active = growth percent below 10; inactive = the rest.

This experiment deals with SF-539 CNS. The experiment in a line: NCI-60 one-dose screen, 48 h (100 = growth as untreated, 0 = no growth, -100 = all killed). Particulars: 10 µM unless noted.
Consider `O=C(Nc1ccc2c(ccn2Cc2ccccn2)c1)c1ccnnc1`, for which the growth was 97.7%.

Turning to `N#C/C(=C\c1ccc(-c2ccc(Cl)cc2Cl)o1)c1ccc(F)cc1`, the growth is 89.9%.

On to `COc1ccc(/C(N)=N/C(N)=N/c2nc3ccccc3s2)cc1`, for which the growth was 90.5%.

In the case of `Nc1nc(-c2cccc([N+](=O)[O-])c2)c(N=Nc2ccccc2)s1`, the growth is 71.6%.

In the case of `CNC(=O)c1cc(Oc2ccc3nc(NC(=O)c4cc(N5CCOCC5)cc(C(F)(F)F)c4)sc3c2)ccn1`, the growth is 91.5%.

Turning to `C=C(C)[C@@H]1CC[C@]2(COP(=O)(OCC)OCC)CC[C@]3(C)[C@H](CC[C@@H]4[C@@]5(C)CCCNC(C)(C)[C@@H]5CC[C@]43C)[C@@H]12`, the growth was 57.7%.

As for `CCCn1cnc2c(c1=N)C(c1ccc(F)cc1)c1sc3c(CC)cccc3c1O2` (stereo not drawn), the growth is -25.6% (active).

As for `CC1(C)[C@@H](O)CC[C@]2(C)[C@H]3CC[C@@H]4[C@H]5[C@H](C(=O)/C=C\c6ccc([N+](=O)[O-])cc6)CC[C@]5(O)CC[C@@]4(C)[C@]3(C)CC[C@@H]12`, the growth is 51.8%.

For `c1cc(-c2nc3ccc4[nH]ncc4c3c3c2CCCC3)[nH]n1`, the growth was 54.1%.

Take `O=C(CSc1nc2ccccc2c(=O)n1-c1ccccc1)Nc1ccc(-c2nc3ccc([N+](=O)[O-])cc3[nH]2)cc1`: the growth is 78.2%.

With `C[C@@H](Nc1ncnc2ccc(-c3cnc(Cl)c(NS(C)(=O)=O)c3)cc12)c1ccccc1`, the growth was 44.5%.

Take `CC(=O)Nc1cccc(Nc2nc(N[C@H](C)c3ccccc3)c3ccccc3n2)c1`: the growth was 73.9%.

As for `COc1cc(-c2nn(C(C)(C)C)cc2-c2ccnc(NCCCNS(=O)(=O)c3cccc(F)c3)n2)ccc1Cl`, the growth is 88.4%.

`Cc1ccc2c(c1)C(=O)/C(=C/c1cccc(F)c1)S2`: the growth was 100%.

On to `CCCC(=O)NC(c1cccnc1)c1cc(C(C)(C)C)c2cccnc2c1O` (stereo not drawn), for which the growth was 13.4%.

Regarding `CCN(CC)CCn1c2ccc(O)cc2c2sc3cc(OC)ccc3c(=O)c21`, the growth was -74.4% (active).

For the molecule `Cn1cc(-c2nc(N)nnc2-c2c[nH]c3ccccc23)c2cc(Br)ccc21`, the growth is 6.14% (active).

Take `C=C(C)[C@@H]1CC[C@]2(COCCCNCCC#N)CC[C@]3(C)[C@H](CC[C@@H]4[C@@]5(C)CC[C@H](OCCCNCCC#N)C(C)(C)[C@@H]5CC[C@]43C)[C@@H]12`: the growth is 67.5%.

Regarding `CCNC(=O)N1CCc2cc(OC)c(OCCc3ccc(OC)c(N)c3)cc2C1c1ccc(C)cc1C` (stereo not drawn), the growth was 13.6%.

Consider `CC1(C)CC[C@]2(C(=O)N3CCOCC3)CC[C@]3(C)C(=CC[C@@H]4[C@@]5(C)C/C(=C/c6ccccn6)C(=O)C(C)(C)[C@@H]5CC[C@]43C)[C@@H]2C1`, for which the growth was 94%.

`O=C(Nc1nc2ccc([N+](=O)[O-])cc2s1)Nc1ccccc1Br`: the growth was 39.9%.

With `CC1=N[C@@H]2CN(C(=O)OC(C)(C)C)C[C@@H]2n2c1cc1ccccc1c2=O`, the growth was 99.3%.

`Cc1[nH]c(C(=O)Nc2ccccc2OCc2cccc(C(=O)N3CCC[C@@H](N)C3)c2)c(Cl)c1Cl`: the growth is -89.2% (active).

`Cc1cc(-c2ccc(Cl)cc2)n(Cc2nnc(SCC(=O)Nc3ccc(S(N)(=O)=O)cc3)n2-c2ccc([N+](=O)[O-])cc2)n1`: the growth was 97%.

`Cc1c(F)cc(C(N)=O)cc1NCC(=O)Nc1ccc([N+](=O)[O-])cc1`: the growth is 95.1%.

For `COc1cc(-c2ccc3ncnc(NCc4ccccc4)c3c2)cnc1OC`, the growth is 48.7%.

For the molecule `CCNC(=O)N1CCc2cc(OC)c(OCCc3ccc(OC)c(N)c3)cc2C1c1cc(C)c(C)cc1C` (stereo not drawn), the growth is 26.4%.

Take `O=C1[C@H]2Cc3c([nH]c4ccccc34)[C@@H](c3ccc(Br)cc3)N2C(=O)CN1C1CCN(CC2CCCCC2)CC1`: the growth is -89.3% (active).

In the case of `COC(=O)c1ccc(NC2=C/C(=N/S(=O)(=O)c3ccc(C(=O)O)cc3)c3ccccc3C2=O)cc1`, the growth is -83.1% (active).

Take `COc1ccc(CCOc2cc3c(cc2OC)CCN(C(=O)NCc2cocn2)C3c2ccc(C)cc2C)cc1` (stereo not drawn): the growth is 1.43% (active).

Regarding `Cc1ccc(C(=O)NN2C(=O)/C(=C/C=C/c3ccco3)SC2=S)cc1`, the growth was 93.4%.

For `COc1ccc(/C=C/C(=O)c2cccc(NC(=O)CSc3nc4ccccc4c(=O)n3-c3ccccc3)c2)cc1OC`, the growth was 101%.

In the case of `C[C@H]1c2[nH]c3ccccc3c2C[C@H]2C(=O)N(CCCCCCC(=O)NO)CC(=O)N21`, the growth is 73.2%.
